Results on nine compounds are retold here after PubChem BioAssay (Tox21).

Values without a mark were called inactive. Results filed as inconclusive are left out. Activity calls are given as the source filed them. Unless noted, calls come from the whole dose curve; as a rule, active = well fitted curve in the direction sought with a large enough effect in the repeat runs; inconclusive = weak or mixed curves; inactive = no such curve, though single readings can be large; an effect the other way counts as inactive or inconclusive.

Assay [1] can be described thus: qHTS assay to identify small molecule agonists of the estrogen receptor alpha (ER-alpha) signaling pathway in the presence of an antagonist - cell viability counter screen (AID 1259386).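 Note: series mostly up to about 92 µM; cells exposed to compounds for 22 h at 37 °C before the viability read; nearly all actives have a fitted effect of over 30% in size.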 In a few lines:
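VM7Luc4E2, stripped-serum pre-culture 5 d; 24hr plating; +ICI-182,780 10.0nM final; cpds 15 conc, 22hr, 37C/5% CO2; CellTiter-Fluor added at 21hr, fluorescence 1hr later.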
(In general: In qHTS, concentration-response curves come from the screen itself.)

For assay [2], the target named is Progesterone receptor (Homo sapiens) (UniProt P06401). Description: qHTS assay to identify small molecule agonists of the progesterone receptor (PR) signaling pathway (AID 1346784; calls by dose curve; note: nearly all actives have a fitted effect of over 30% in size; note: potency is the fitted concentration of half-maximal effect). In a few lines:
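Agonist qHTS: compounds pinned onto 3,000 PR-UAS-bla HEK 293T cells per well in charcoal-stripped serum medium, 16hr at 37C, then beta-lactamase activity measured by LiveBLAzer FRET fluorescence after 2 hours at room temperature.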

Assay [3] has the same target. Description: qHTS assay to identify small molecule antagonists of the progesterone receptor (PR) signaling pathway (AID 1346795; active = well fitted inhibition curve with a large enough effect in the signal ratio in the repeat runs, not every such curve was filed as active; the % refers to the signal ratio; note: potency is the fitted concentration of half-maximal effect). The gist of the method:
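Antagonist mode with agonist R5020 at 1 nM final and 16 hr incubation at 37C. Reporter was beta-lactamase driven by UAS in HEK293T (PR-UAS-bla), 2% charcoal-stripped serum; signal from LiveBLAzer FRET substrate, 2 hr at room temperature.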

The nature of assay [4]: qHTS assay to identify small molecule antagonists of the progesterone receptor (PR) signaling pathway - cell viability counter screen (AID 1346798). Note: series mostly up to about 92 µM; nearly all actives have a fitted effect of over 50% in size. The gist of the method: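 Cytotoxicity read as CellTiter-Glo luminescence (30 min, room temperature) in the same wells as the beta-lactamase readout. HEK293T PR-UAS-bla cells in charcoal-stripped 2% FBS received compound and R5020, then 16 h at 37C, 5% CO2.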

The nature of assay [5]: qHTS assay to identify small molecule agonists of the progesterone receptor (PR) signaling pathway - cell viability counter screen (AID 1346799; calls by dose curve; note: nearly all actives have a fitted effect of over 45% in size). In a few lines:
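Cytotoxicity measured by CellTiter-Glo luminescence (30 min, RT) in the same wells as the PR beta-lactamase agonist read. Those HEK293T cells had 16 h compound treatment at 37 C in 2% charcoal-stripped FBS medium.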

Assay [6] can be described thus: qHTS assay to identify small molecule antagonists of the TGF-beta/Smad signaling pathway - cell viability counter screen (AID 1346824). Note: nearly all actives have a fitted effect of over 50% in size. The gist of the method: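 Cytotoxicity counter-screen run in the same wells as the beta-lactamase Smad reporter read: CellTiter-Glo luminescence after 30 min at room temperature. HEK 293T SBE-bla cells had 5 hr compound exposure at 37 C with TGF-beta1 (0.25 ng/mL stock).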

A short description of assay [7]: qHTS assay to identify small molecule agonists of the TGF-beta/Smad signaling pathway - cell viability counter screen (AID 1346829). Note: top concentration of the series differs between compounds; nearly all actives have a fitted effect of over 45% in size. The gist of the method: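 Luminescence from CellTiter-Glo, read after a 30 min room-temperature incubation, gives cell viability of SBE-bla HEK 293T cells treated 5 hr with compounds at 37 C.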
Assay [8] in a line: qHTS assay to identify small molecule agonists of the TGF-beta/Smad signaling pathway (AID 1346859; active = well fitted activation curve with a large enough effect in the signal ratio in the repeat runs, not every such curve was filed as active; the % refers to the signal ratio; note: series mostly up to about 77 µM). The gist of the method:
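Fluorescence (ex 405 nm; em 460 and 530 nm) was read 2 h after LiveBLAzer FRET substrate at RT. The preceding compound treatment of overnight-plated SBE-bla HEK293T cells lasted 5 h at 37 C.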

In assay [9] the target is Thyrotropin-releasing hormone receptor (Homo sapiens) (UniProt P34981). Briefly: qHTS assay to identify small molecule agonists of the thyrotropin-releasing hormone receptor (TRHR) signaling pathway (AID 1346891; calls by dose curve; note: series mostly up to about 58 µM). The gist of the method:
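Agonist-mode intracellular calcium readout: kinetic fluorescence over 3 min at 1 s intervals after compound addition to TRHR-HEK293 cells (18 h seeded, 2 h dye-loaded at 37 C). Fifteen concentrations, triplicates.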

The nature of assay [10]: Human pregnane X receptor (PXR) small molecule agonists, qHTS cell viability counter screen (AID 1346977). Note: nearly all actives have a fitted effect of over 50% in size. The gist of the method: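 Same-well viability read: CellTiter-Fluor added after 23 hr compound exposure, fluorescence measured 1 hr later. Cells were PXR-Luc HepG2 seeded at 2,000/well in 5% charcoal-stripped FBS medium, rested 5 hr before dosing at 37 C.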
Assay [11] in a line: Caspase-3/7 induction in HepG2 cells by small molecules, qHTS assay (AID 1346978). Note: nearly all actives have a fitted effect of over 15% in size. The gist of the method: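 Caspase-3/7 induction was measured by Caspase-Glo 3/7 luminescence (30 min, room temperature) after a 17 hr compound exposure of wild-type HepG2 cells seeded at 2,000 per well and pre-incubated 5 hr.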
A short description of assay [12]: Caspase-3/7 induction in CHO-K1 cells by small molecules, qHTS cell viability counter screen (AID 1346979). Note: nearly all actives have a fitted effect of over 35% in size. The gist of the method: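 Cytotoxicity counter screen: CellTiter-Fluor added to compound-treated wild-type CHO-K1 cells at 16 h (37C, 5% CO2), fluorescence measured 1 h later; same wells as caspase-3/7 measurement.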
Assay [13] in a line: Caspase-3/7 induction in CHO-K1 cells by small molecules, qHTS assay (AID 1346980). Note: nearly all actives have a fitted effect of over 15% in size. In a few lines: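 Luminescent Caspase-Glo 3/7 read (30min, room temperature) quantified apoptosis induction. Cells were wild-type CHO-K1, treated with compound for 17hr at 37 C and 5% CO2.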
The nature of assay [14]: Caspase-3/7 induction in HepG2 cells by small molecules, qHTS cell viability counter screen (AID 1346981). Note: series mostly up to about 92 µM; nearly all actives have a fitted effect of over 30% in size. In a few lines: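 HepG2, WT, 2,000 cells/well; 5 hr pre-incubation 37 C/5% CO2; compound pin-transferred from DMSO; 16 hr exposure; CellTiter-Fluor, 1 hr; fluorescence read.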
The target of assay [15] is Nuclear receptor subfamily 1 group I member 2 (Homo sapiens) (UniProt O75469). Description: Human pregnane X receptor (PXR) small molecule agonists, qHTS assay (AID 1346982). Note: nearly all actives have a fitted effect of over 35% in size. Note: potency is the fitted concentration of half-maximal effect. In a few lines: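 Luciferase signal from ONE-Glo (30 min, room temperature) measured activation of hPXR-driven CYP3A4 reporter expression in PXR-Luc HepG2 cells treated with compounds for 24 hr at 37 C.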
Chain of Nuclear receptor subfamily 1 group I member 2 (Homo sapiens) (O75469 whole entry, looked up): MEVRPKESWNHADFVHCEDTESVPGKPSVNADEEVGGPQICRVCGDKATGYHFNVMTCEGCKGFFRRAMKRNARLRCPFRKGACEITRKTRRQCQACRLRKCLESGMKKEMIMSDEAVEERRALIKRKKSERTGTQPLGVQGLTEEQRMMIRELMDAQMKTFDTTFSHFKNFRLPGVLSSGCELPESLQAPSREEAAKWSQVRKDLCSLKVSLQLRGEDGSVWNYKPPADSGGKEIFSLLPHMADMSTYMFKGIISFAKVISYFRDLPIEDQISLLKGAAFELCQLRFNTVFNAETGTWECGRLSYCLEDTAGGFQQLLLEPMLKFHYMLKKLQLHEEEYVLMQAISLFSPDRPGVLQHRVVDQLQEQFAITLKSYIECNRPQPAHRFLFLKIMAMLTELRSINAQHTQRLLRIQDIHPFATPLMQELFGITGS

The target in assay [16] is Acetylcholinesterase (Homo sapiens) (UniProt P22303). Briefly: Acetylcholinesterase (AChE) small molecule antagonists: colormetric cell-based qHTS assay (AID 1347395; calls by dose curve; note: nearly all actives have a fitted effect of over 30% in size; note: potency is the fitted concentration of half-maximal effect). In a few lines: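 Colorimetric readout: DTNB quantifies thiocholine from acetylthiocholine hydrolysed by endogenous AChE of SH-SY5Y cells (2,000/well, plated overnight). Compound pretreatment 30 min, substrate incubation 90 min, both 37 C.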
Chain of Acetylcholinesterase (Homo sapiens) (P22303 whole entry, looked up): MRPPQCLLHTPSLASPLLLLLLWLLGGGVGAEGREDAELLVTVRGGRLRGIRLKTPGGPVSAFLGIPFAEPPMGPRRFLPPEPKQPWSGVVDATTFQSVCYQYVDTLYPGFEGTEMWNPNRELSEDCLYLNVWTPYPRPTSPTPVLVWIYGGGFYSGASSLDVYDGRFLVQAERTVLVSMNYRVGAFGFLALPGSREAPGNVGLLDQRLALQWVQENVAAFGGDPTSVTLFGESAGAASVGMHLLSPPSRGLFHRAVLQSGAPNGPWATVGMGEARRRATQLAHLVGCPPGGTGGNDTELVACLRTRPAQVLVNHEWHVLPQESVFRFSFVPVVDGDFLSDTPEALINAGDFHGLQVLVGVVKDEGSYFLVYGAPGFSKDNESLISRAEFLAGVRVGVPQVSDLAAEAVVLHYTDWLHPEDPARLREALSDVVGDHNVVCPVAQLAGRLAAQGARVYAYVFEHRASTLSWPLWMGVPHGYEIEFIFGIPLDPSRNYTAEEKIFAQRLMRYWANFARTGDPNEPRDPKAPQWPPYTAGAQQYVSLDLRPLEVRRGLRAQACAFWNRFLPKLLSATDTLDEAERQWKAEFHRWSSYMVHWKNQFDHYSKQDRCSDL

Assay [17] has as its target Thyrotropin-releasing hormone receptor (Homo sapiens) (UniProt P34981). Briefly: qHTS assay to identify small molecule antagonists of the thyrotropin-releasing hormone receptor (TRHR) signaling pathway (AID 1346877; active = well fitted inhibition curve with a large enough effect in the repeat runs, not every such curve was filed as active; note: series mostly up to about 51 µM). The gist of the method: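 Intracellular calcium fluorescence, read kinetically every second over 3 min, reports TRH-evoked signalling in HEK293 cells carrying TRHR. Test compounds were added 5 min ahead of a 1 nM TRH challenge.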

Chain of Thyrotropin-releasing hormone receptor (Homo sapiens) (P34981 whole entry, looked up): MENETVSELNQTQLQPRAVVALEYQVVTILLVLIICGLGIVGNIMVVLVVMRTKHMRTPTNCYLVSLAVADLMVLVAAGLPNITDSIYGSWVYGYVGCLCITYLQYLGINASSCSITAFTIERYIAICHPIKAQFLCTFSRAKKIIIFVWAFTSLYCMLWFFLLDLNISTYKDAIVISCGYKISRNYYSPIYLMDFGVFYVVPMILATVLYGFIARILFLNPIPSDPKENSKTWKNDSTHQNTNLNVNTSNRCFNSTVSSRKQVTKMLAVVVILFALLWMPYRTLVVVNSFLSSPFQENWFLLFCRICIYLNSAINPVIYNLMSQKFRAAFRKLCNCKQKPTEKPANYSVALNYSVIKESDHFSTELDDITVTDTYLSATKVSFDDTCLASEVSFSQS
Chain of Progesterone receptor (Homo sapiens) (P06401 whole entry, looked up): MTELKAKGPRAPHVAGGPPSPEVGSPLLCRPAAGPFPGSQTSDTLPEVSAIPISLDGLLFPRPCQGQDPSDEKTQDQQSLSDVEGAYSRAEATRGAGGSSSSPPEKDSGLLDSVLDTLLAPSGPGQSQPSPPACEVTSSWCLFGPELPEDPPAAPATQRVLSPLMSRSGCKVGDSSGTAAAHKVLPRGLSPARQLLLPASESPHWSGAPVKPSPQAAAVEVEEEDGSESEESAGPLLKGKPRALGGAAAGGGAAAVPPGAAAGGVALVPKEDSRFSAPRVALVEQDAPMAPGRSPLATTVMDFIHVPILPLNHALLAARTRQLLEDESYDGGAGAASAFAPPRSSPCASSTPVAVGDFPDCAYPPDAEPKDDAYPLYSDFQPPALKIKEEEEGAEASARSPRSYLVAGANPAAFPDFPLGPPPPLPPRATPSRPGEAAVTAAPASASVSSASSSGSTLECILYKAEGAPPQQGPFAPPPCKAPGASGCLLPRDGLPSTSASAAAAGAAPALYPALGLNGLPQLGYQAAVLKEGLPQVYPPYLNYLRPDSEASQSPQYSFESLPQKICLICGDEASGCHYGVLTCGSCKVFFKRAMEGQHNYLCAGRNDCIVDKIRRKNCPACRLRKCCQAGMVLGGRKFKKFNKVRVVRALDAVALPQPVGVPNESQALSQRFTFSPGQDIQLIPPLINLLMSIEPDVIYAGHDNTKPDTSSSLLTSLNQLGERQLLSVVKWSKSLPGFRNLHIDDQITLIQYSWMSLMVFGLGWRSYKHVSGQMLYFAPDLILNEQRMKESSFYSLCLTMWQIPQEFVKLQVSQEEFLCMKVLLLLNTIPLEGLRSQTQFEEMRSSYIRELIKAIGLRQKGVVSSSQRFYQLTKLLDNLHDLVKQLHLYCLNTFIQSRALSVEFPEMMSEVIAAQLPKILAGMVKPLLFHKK

Turning to `O=[N+]([O-])c1ccccc1-c1ccccc1`, the Potency entry in assay [1], in assay [2], in [3], in [4], in assay [5] and in assay [6] was “inactive” throughout. For the same compound, the Potency result in [7], in [9], in [10], in assay [11], in assay [12] and in [13] was “inactive” throughout. Further, the Potency entry in assay [14], in assay [15] and in assay [16] was “inactive” each time. Moreover, the compound was classed as inactive in assay [8].

With `Cc1cc2c3c(c1)C(c1ccccc1)=N[C@@H](NC(=O)c1ccncc1)C(=O)N3CC2`, the Potency result in [1], in assay [2], in assay [3], in assay [4], in [5] and in assay [6] was “inactive” in each case. Moreover, the Potency entry in assay [7], in [17], in assay [9], in [10], in assay [11] and in assay [12] was “inactive” throughout. The Potency entry in [13], in assay [14] and in [16] was “inactive” in each case. Besides, the compound was called inactive in assay [8]. Moreover, the Potency in assay [15] is 13.7 µM (active).

For the compound `CSC(=O)c1c(C(F)F)nc(C(F)(F)F)c(C(=O)SC)c1CC(C)C`, the Potency entry in [1], in assay [2], in [4], in assay [5], in [6] and in [7] was “inactive” throughout. The Potency entry in assay [17], in assay [9], in assay [10], in [11], in [13] and in [14] was “inactive” throughout. For the same compound, in [16], the Potency entry is “inactive”. Besides, the Potency in assay [3] was 30.5 µM (active); in assay [15] it was 4.83 µM (active).

Take `C[C@]12CC[C@H]3[C@@H](CCC4=CC(=O)CC[C@@H]43)[C@@H]1CC[C@@H]2OC(=O)CCc1ccco1`: the Potency result in assay [1], in [3], in assay [4], in assay [6], in assay [7] and in [17] was “inactive” in each case. Further, the Potency result in assay [9], in assay [10], in assay [11], in assay [14] and in assay [16] was “inactive” each time. Moreover, the Potency in [2] was 0.841 µM (active). For the same compound, the outcome in assay [8] was inactive.

For `COCCC#N`, the Potency result in [1], in assay [2], in [3], in assay [4], in [5] and in assay [6] was “inactive” in each case. Moreover, the Potency result in assay [10], in [11], in [13], in assay [14], in assay [15] and in assay [16] was “inactive” throughout. Further, in [8], the compound was classed as inactive.

On to `CCOP(=S)(OCC)SC(CCl)N1C(=O)c2ccccc2C1=O` (stereo not drawn), for which the Potency entry in assay [1], in [2], in assay [4], in [6], in [7] and in [17] was “inactive” each time. In addition, the Potency entry in assay [9], in assay [10], in [11], in assay [13] and in assay [14] was “inactive” throughout. Besides, the Potency was 27.3 µM (active) in assay [3], 4.33 µM (active) in [15] and 31.7 µM (active) in [16].

Regarding `CCCCON=O`, the Potency entry in assay [1], in assay [2], in assay [3], in assay [4], in [5] and in assay [6] was “inactive” each time. For the same compound, the Potency result in [9], in assay [10], in assay [11], in assay [12], in assay [13] and in [14] was “inactive” throughout. Also, the Potency entry in assay [15] and in assay [16] was “inactive” each time. Besides, the outcome in assay [8] was inactive.

With `CNC(=O)CSP(=O)(OC)OC`, the Potency result in [1], in assay [2], in assay [3], in assay [4], in [6] and in [10] was “inactive” each time. Further, the Potency result in [11], in assay [13], in assay [14] and in assay [15] was “inactive” each time.

With `O=P(Cl)(Cl)Cl`, the Potency entry in assay [1], in assay [2], in assay [3], in assay [4], in [5] and in assay [6] was “inactive” throughout. The Potency result in assay [17], in assay [9], in [10], in assay [11], in assay [13] and in assay [14] was “inactive” each time. Besides, the Potency entry in assay [15] and in [16] was “inactive” each time. Moreover, the outcome in [8] was inactive.
